In the library only some 7.1% were active in any assay of this set; here they are far more common.
ATXN viability = cell viability loss in ATXN counter-screen | Potency, µM (titrated, usually from 56.7 µM), hits mostly cytotoxic | actives 0.49% (n = 400,000) | S2 cells (HEK-293 line with an ATXN2-luciferase reporter) viability, CellTiter-Fluor protease fluorescence, 24 h | AID 651635; note: potency is the fitted concentration of half-maximal effect; nearly all actives have a fitted effect of over 40% in size
PINK1 modulator = changes PINK1 expression | Potency, µM (titrated, usually from 76.6 µM), inactives show at the highest dose activation (PINK1 increase), most hits filed as activators | actives 0.2% (n = 410,000) | PINK1 immunofluorescence, high-content cytometry, 24 h | AID 624263; active = well fitted activation curve with a large enough effect; inconclusive = small, poorly fitted or top-dose-only effect; cell line not stated here; note: potency is the fitted concentration of half-maximal effect; % of control where 0% means no effect; nearly all actives have a fitted effect of over 65% in size
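Measures PINK1 amount and localization on or inside mitochondria by immunofluorescence. Stable cells get compounds at 5 concentrations for 24 hours before fixation and staining; CCCP controls included.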
MCF10A rereplic = inducers of DNA re-replication in MCF 10A breast cells; AID 624296; actives 2.9% (n = 350,000); MCF 10A DNA re-replication, Hoechst nuclear intensity, 48 h; Potency, µM (doses to about 46.1 µM), inactives show at the highest dose activity, positive = re-replication, hits mostly activators; note: potency is the fitted concentration of half-maximal effect; % of control where 0% means no effect; nearly all actives have a fitted effect of over 50% in size
IL1B secr inh = inflammasome signaling inhibition, IL-1 beta readout; AID 743279; activity change, % at 57.5 µM; actives 4.7% (n = 360,000); THP-1 LPS/ATP IL-1B secretion, AlphaLISA, 16 h; hits give low values; in the data active = activity change below about -50%; inconclusive = mostly about -30% to -49%; note: % is set by controls: 0 for no effect and ±100 for the full control effect
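THP-1 cells pretreated 1 hr with compounds (up to 57.5 uM final), then stimulated with LPS (250 ng/mL final) plus ATP (1.25 mM final); secreted IL-1B measured by AlphaLISA after 16 hr, decreased signal indicating inhibition.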
SW480 rereplic = DNA re-replication induction in SW480 cells; SW480 DNA re-replication, Hoechst DNA content imaging, 48 h; Potency, µM (titrated, usually from 46.1 µM), for inactives: at the highest dose re-replication activation, usual class: activators; actives 1.8% (n = 340,000); AID 624297; note: potency is the fitted concentration of half-maximal effect; % of control where 0% means no effect; nearly all actives have a fitted effect of over 55% in size
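Compounds, transferred as 23 nL by pin tool, were incubated with cells for 48 hr; DNA content per nucleus was then quantified by Hoechst staining and fluorescence plate imaging.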
ATXN2 expr inh = inhibitors of ATXN2 expression | HEK-293 ATXN2-luciferase reporter, luminescence, 24 h | Potency, µM (top dose mostly 57 µM), inactives show top-dose activity change, negative = inhibition, most hits filed as inhibitors | actives 0.72% (n = 360,000) | AID 1745845; note: potency is the fitted concentration of half-maximal effect; % is set by controls: 0 for no effect and ±100 for the full control effect; nearly all actives have a fitted effect of over 55% in size
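ATXN2-luciferase reporter cells (luciferase flanked by upstream and downstream ATXN2 gene portions) were treated 24 h at 37 °C with compounds at up to 57 uM. SteadyGlo luminescence gave expression; GF-AFC fluorescence gave viability.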
Active calls of the source: *; i = inactive; ? = inconclusive; / = not tested or not shown; [ ] = dose if it differs, or a comment. Unless noted, calls come from the whole dose curve; as a rule, active = well fitted curve in the direction sought with a large enough effect; inconclusive = small, poorly fitted or top-dose-only effect, or another doubt; inactive = no such curve, though single readings can be large; an effect the other way counts as inactive or inconclusive.

SMILES | ATXN viability | PINK1 modulator | MCF10A rereplic | IL1B secr inh | SW480 rereplic | ATXN2 expr inh
O=C(Nc1ccc(CN2CCOCC2)cc1)c1ccc(-c2cc(Cl)ccc2Cl)o1 | ? | -3.3% | ? | -64.1* | ? | ?
CCCCc1ccc(NC(=O)CSc2nc(=O)n(CCN(CC)CC)c3c2CCCC3)cc1 | / | -8.8% | 25.6% | -78.2* | ? | ?
COc1ccc(C2CC(c3ccccc3C(F)(F)F)=NN2c2ccc(S(N)(=O)=O)cc2)cc1 (stereo unspecified) | / | -1.5% | 1.84µM* | -4.1 | 0.731µM* | ?
O=C(NCCCCCCCN1CCCCCCC1)C(C1CCCCC1)C1CCCCC1 | / | ? | 2.0% | -81.6* | ? | ?
Cc1cccc2c1-c1sc(C(=O)Nc3ccccc3N3CCN(C)CC3)cc1CO2 | ? | -1.7% | 4.11µM* | -93.3* | ? | 28.2µM*
COc1ccc(-c2nnc(SCC(=O)Nc3ncc(C)s3)n2-c2ccccc2)cc1OC | i | 1.0% | 13µM* | 8.5 | 16.4µM* | 24.7%
Nc1ccc(-c2cc(-c3cccc(N)c3)nc(-c3ccccc3)n2)cc1 | i | 3.9% | 16.4µM* | 9.6 | ? | -9.1%
CC(C)(O)C#Cc1ccc(C(=O)NC2CCCCC2)s1 | i | -0.1% | 7.2% | -22.6 | -4.2% | 17.9%
N#C/C(=C\c1ccc(O)c(Br)c1)C(=O)NCc1ccccc1 | i | 3.4% | 20.6µM* | 27.7 | 8.2µM* | 2.8%
O=C(NCc1ccc(F)cc1)c1cnc(Cl)c(Cl)c1 | i | 0.5% | -7.2% | -78.6* | 1.0% | -0.4%
O=C(Nc1ccc(Cl)cc1)Nc1ccc(N2CCCC2)c(S(=O)(=O)Nc2ccccc2Cl)c1 | i | 2.82µM* | ? | -52.2* | ? | ?
O=C(NCc1cc(Cl)cc(Cl)c1)c1ccc2sc([C@H]3C[C@H](O)[C@@H](CO)O3)nc2c1 | i | 7.5% | / | 31.0 | / | 0.0%
Cc1ccc(C)c(Nc2nc(-c3cccnc3)cs2)c1 | i | -1.3% | 15.5% | -80.6* | -6.7% | 33.6%
FC(F)(F)c1cnc(-c2cc3c(c(OCC4CCCO4)c2)OCCN(Cc2cccn2-c2nccs2)C3)c(Cl)c1 (stereo unspecified) | i | -0.5% | / | / | / | /
O=C(Cn1nc(Cc2cccnc2)c2ccccc2c1=O)Nc1ccc(F)c(Cl)c1 | / | -0.2% | / | / | / | /
COc1ccc(N/C=C/c2nc(SC)nnc2C)cc1 | ? | 4.1% | ? | -8.9 | 14.6µM* | -6.8%
Clc1ccc(N=c2ssnc2Cl)cc1 | ? | 12.2% | ? | -84.7* | ? | -30.4%
COC(=O)c1ccccc1NC(=O)C1=CC(c2ccc(C)cc2)=NS(=O)(=O)N1C | i | -1.5% | / | / | / | 1.4%
Clc1ccccc1N=Nc1ccccn1 | ? | 1.3% | -3.1% | 2.3 | -1.9% | 0.0%
O=S(=O)(c1c(Cl)cc(Br)cc1Cl)N1CCN(C(=S)NC2CC2)CC1 | i | -1.0% | ? | -84.6* | 0.1% | ?
COc1ccc(NC(=O)CSc2nc(=O)n(CCN(C)C)c3c2CCCC3)cc1 | i | -1.1% | 7.8% | 10.2 | -5.2% | 4.0%
CCN(CC)CCC(c1cc(OC)c(OC)c(OC)c1)c1c(OC)cc(OC)c2ccc(=O)oc12 (stereo unspecified) | ? | -0.3% | ? | 5.6 | 5.9% | -6.7%
COc1ccccc1C(=O)Nc1c(C(=O)N2CCN(C)CC2)oc2ccccc12 | ? | 1.1% | -0.7% | -60.0* | 12.0% | /
CCCN1CNc2c(c(=O)[nH]c(=S)n2CCc2cccc(Cl)c2)C1 | / | 0.3% | / | / | / | /
Cc1ccc(C(C)C)c(OCC(=O)Nc2ccccc2N2CCN(C)CC2)c1 | ? | -0.4% | ? | -58.7* | -1.0% | ?
SMILES | ATXN viability | PINK1 modulator | MCF10A rereplic | IL1B secr inh | SW480 rereplic | ATXN2 expr inh
Cc1ccc(NC(=O)C(=O)NCC(c2cccnc2)N2CCN(Cc3ccccc3)CC2)cc1F (stereo unspecified) | i | -0.4% | / | / | / | -5.5%
CCOC(=O)/C=C/C(=O)Nc1ccccc1C(=O)NC1CCCCC1 | i | 3.1% | ? | -51.1* | ? | 20.4%
COC(=O)c1cccc(NC(=O)/C=C/c2cccc([N+](=O)[O-])c2)c1 | i | 4.2%[38.3 µM] | 16.7% | -19.4 | 2.9% | 6.3%
Cc1ccc(CN(Cc2cccn2-c2nnc(N3CCCC3=O)s2)C(=O)Nc2ccccc2Cl)cc1 | i | -0.3% | / | / | / | -7.6%
C/C(=N\NC(=O)c1cccc2ccccc12)c1ccccn1 | 3.55µM* | 3.3% | ? | -106.6* | ? | ?
COCc1cc(C)nc2sc(C(=O)OC(C)C)c(N)c12 | i | 6.2% | 20.6µM* | -14.9 | ? | 16.2%
N/C(=N\N=C/c1ccc(Br)cc1)N/N=C\c1ccc(Br)cc1 | i | 2.1% | 23.7% | -64.1* | 10.6% | -2.5%
Cn1c(Oc2ccc(Cl)cc2)c(C=O)c2ccccc21 | i | 0.6% | ? | -94.8* | -1.0%[9.22 µM] | -5.5%
Cc1cccc2sc(NNC(=O)c3cc(-c4cccs4)nc4ccccc34)nc12 | ? | ? | 18.4µM* | 137.0 | ? | ?
O=C(NCCN1CCOCC1)C1CCN(c2ncnc3c2sc2cccc(F)c23)CC1 | i | 2.2% | 0.1% | 6.1 | -10.6% | -8.8%
CN1CCN(CC#CCn2c3ccccc3c3ccccc32)CC1 | ? | 0.4%[38.3 µM] | ? | ? | ? | 25.1µM*
COCCNC(=O)C1(C)CCCN(C(=O)CCc2ccccc2)C1 (stereo unspecified) | i | 2.4% | / | -5.9 | / | 4.2%
CC[N+](CC)(CC#Cc1ccccc1)CC#Cc1ccccc1 | i | -0.4% | 5.4% | -80.7* | 15.3% | -35.1%
CCC(Sc1nnc2c(n1)[nH]c1ccccc12)C(=O)Nc1nnc(C(C)C)s1 (stereo unspecified) | i | 2.5% | / | / | / | 12.4%
COc1ccc(Br)cc1C(C[N+](=O)[O-])c1c(N)n(C)c(=O)n(C)c1=O (stereo unspecified) | / | -1.5% | ? | -83.3* | 3.1% | /
N#Cc1ccc(C(=O)Nc2ccc(Cl)c(-c3nc4cc(Cl)ccc4o3)c2)c(F)c1 | ? | 1.1% | / | / | / | -23.4%
CC(=O)Nc1c(C(=O)Nc2ccccc2F)oc2ccccc12 | i | 0.4% | / | / | / | -5.4%
COc1cccc(-c2noc(-c3ccc(Cl)nc3)n2)c1 | i | 0.5% | 6.7% | -75.3* | ? | 33.6%

Source: PubChem BioAssay (National Center for Advancing Translational Sciences (NCATS))
